Measurements from PubChem BioAssay AID1159580 (chemical genetic matrix, 2015).
“And” between values parts separate entries of the source, which are not always exact repeats. Identical values can stand only once. About 2,000 (36%) of roughly 5,500 compounds were called active. Not shown: some 18% with an inconclusive outcome. Rule as the data show it: active = normalized growth mostly below about 0.91 (no sharp cut-off); inconclusive = no clear call, values can overlap the other calls; inactive = mostly above about 0.92. The list shows a part of the results.

Assay: chemical genetic growth profiling, strain panel (AID 1159580);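 also: tested at 20 µM; growth read once vehicle control cultures reached saturation at 30 °C; 1 = growth at the plate median or of vehicle wells; lower values mean less growth of the strain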
Details: growth OD

Measured: normalized growth

CCN(CC)CCOC(=O)C(c1ccccc1)C1CCCCC1 (configuration not stated)
inactive: S. cerevisiae deletion strains, locus YAL013W, strain DEP1, active compounds read low 1 | S. cerevisiae deletion strains, locus YBR021W, strain FUR4, active compounds read low 1 | S. cerevisiae deletion strains, locus YBR229C, strain ROT2, active compounds read low 1 | S. cerevisiae deletion strains, locus YCL029C, strain bik1, active compounds read low 0.958 | S. cerevisiae deletion strains, locus YDL035C, strain GPR1, active compounds read low 0.999 | S. cerevisiae deletion strains, locus YDL074C, strain BRE1, active compounds read low 0.948 | S. cerevisiae deletion strains, locus YDL101C, strain DUN1, active compounds read low 0.983 | S. cerevisiae deletion strains, locus YDL134C, strain PPH21, active compounds read low 1.01 | S. cerevisiae deletion strains, locus YDL185W, strain tfp1, active compounds read low 0.946 | S. cerevisiae deletion strains, locus YDL192W, strain arf1, active compounds read low 0.971 | S. cerevisiae deletion strains, locus YDR101C, strain arx1, active compounds read low 0.964 | S. cerevisiae deletion strains, locus YDR150W, strain NUM1, active compounds read low 0.989 | S. cerevisiae deletion strains, locus YDR162C, strain NBP2, active compounds read low 0.99 | S. cerevisiae deletion strains, locus YDR318W, strain mcm21, active compounds read low 0.97 | S. cerevisiae deletion strains, locus YDR388W, active compounds read low 0.948 | S. cerevisiae deletion strains, locus YDR502C, strain sam2, active compounds read low 0.998 | S. cerevisiae deletion strains, locus YEL061C, strain CIN8, active compounds read low 0.999 | S. cerevisiae deletion strains, locus YER110C, active compounds read low 0.973 | S. cerevisiae deletion strains, locus YER155C, strain BEM2, active compounds read low 1 | S. cerevisiae deletion strains, locus YER167W, strain BCK2, active compounds read low 1.01 | S. cerevisiae deletion strains, locus YGL078C, strain dbp3, active compounds read low 0.99 | S. cerevisiae deletion strains, locus YGL086W, strain mad1, active compounds read low 1.02 | S. cerevisiae deletion strains, locus YGL248W, strain PDE1, active compounds read low 1.01 | S. cerevisiae deletion strains, locus YGR078C, strain PAC10, active compounds read low 0.966 | S. cerevisiae deletion strains, locus YGR135W, strain pre9, active compounds read low 0.968 | S. cerevisiae deletion strains, locus YGR229C, strain SMI1, active compounds read low 0.972 | S. cerevisiae deletion strains, locus YGR252W, strain gcn5, active compounds read low 1.11 | S. cerevisiae deletion strains, locus YHR030C, strain SLT2, active compounds read low 0.995 and 1.06 | S. cerevisiae deletion strains, locus YHR079C, strain IRE1 (second series), active compounds read low 0.964 | S. cerevisiae deletion strains, locus YHR079C, strain IRE1, active compounds read low 1.04 | S. cerevisiae deletion strains, locus YHR094C, strain hxt1, active compounds read low 0.975 | S. cerevisiae deletion strains, locus YHR129C, strain ARP1, active compounds read low 0.992 | S. cerevisiae deletion strains, locus YHR200W, strain rpn10, active compounds read low 0.975 | S. cerevisiae deletion strains, locus YIL066C, strain RNR3, active compounds read low 0.984 | S. cerevisiae deletion strains, locus YIL073C, strain SPO22, active compounds read low 0.958 | S. cerevisiae deletion strains, locus YIL125W, strain kgd1, active compounds read low 0.986 | S. cerevisiae deletion strains, locus YIR030C, strain dcg1, active compounds read low 0.981 | S. cerevisiae deletion strains, locus YJL095W, strain BCK1, active compounds read low 0.938 and 1.05 | S. cerevisiae deletion strains, locus YJL134W, strain LCB3, active compounds read low 0.998 | S. cerevisiae deletion strains, locus YJL168C, strain set2, active compounds read low 0.966 | S. cerevisiae deletion strains, locus YJL187C, strain SWE1 (second series), active compounds read low 0.969 | S. cerevisiae deletion strains, locus YJR043C, strain POL32, active compounds read low 0.991 | S. cerevisiae deletion strains, locus YJR066W, strain TOR1, active compounds read low 1 | S. cerevisiae deletion strains, locus YJR075W, strain HOC1, active compounds read low 0.954 | S. cerevisiae deletion strains, locus YKL009W, strain mrt4, active compounds read low 0.962 | S. cerevisiae deletion strains, locus YKL068W, active compounds read low 0.978 | S. cerevisiae deletion strains, locus YKL085W, strain MDH1 (second series), active compounds read low 0.97 | S. cerevisiae deletion strains, locus YKL085W, strain MDH1, active compounds read low 0.97 | S. cerevisiae deletion strains, locus YKL190W, strain CNB1, active compounds read low 0.989 | S. cerevisiae deletion strains, locus YKR001C, strain vps1, active compounds read low 0.999 | S. cerevisiae deletion strains, locus YLR039C, strain RIC1, active compounds read low 1.12 | S. cerevisiae deletion strains, locus YLR058C, strain SHM2, active compounds read low 1 | S. cerevisiae deletion strains, locus YLR102C, strain apc9, active compounds read low 0.983 | S. cerevisiae deletion strains, locus YLR113W, strain HOG1, active compounds read low 1.02 | S. cerevisiae deletion strains, locus YLR262C, strain YPT6, active compounds read low 1.12 | S. cerevisiae deletion strains, locus YLR268W, strain sec22, active compounds read low 0.906 | S. cerevisiae deletion strains, locus YLR330W, strain CHS5, active compounds read low 1 | S. cerevisiae deletion strains, locus YLR342W, strain FKS1 (second series), active compounds read low 1.02 | S. cerevisiae deletion strains, locus YLR371W, strain rom2, active compounds read low 0.962 | S. cerevisiae deletion strains, locus YLR418C, strain cdc73, active compounds read low 0.931 | S. cerevisiae deletion strains, locus YML016C, strain PPZ1, active compounds read low 1 | S. cerevisiae deletion strains, locus YML032C, strain rad52, active compounds read low 0.948 | S. cerevisiae deletion strains, locus YML124C, strain tub3, active compounds read low 0.977 | S. cerevisiae deletion strains, locus YMR078C, strain ctf18, active compounds read low 0.949 | S. cerevisiae deletion strains, locus YMR223W, strain ubp8, active compounds read low 1.01 | S. cerevisiae deletion strains, locus YMR263W, strain SAP30, active compounds read low 0.969 | S. cerevisiae deletion strains, locus YMR307W, strain GAS1, active compounds read low 1.23 | S. cerevisiae deletion strains, locus YNL067W, strain RPL9B, active compounds read low 0.965 | S. cerevisiae deletion strains, locus YNL128W, strain TEP1, active compounds read low 0.98 | S. cerevisiae deletion strains, locus YNL153C, strain GIM3, active compounds read low 0.973 | S. cerevisiae deletion strains, locus YNL183C, strain NPR1, active compounds read low 0.983 | S. cerevisiae deletion strains, locus YNL233W, strain BNI4, active compounds read low 0.99 | S. cerevisiae deletion strains, locus YNL250W, strain rad50, active compounds read low 0.992 | S. cerevisiae deletion strains, locus YNL271C, strain bni1, active compounds read low 0.974 | S. cerevisiae deletion strains, locus YNL298W, strain CLA4, active compounds read low 0.969 | S. cerevisiae deletion strains, locus YNL307C, strain MCK1, active compounds read low 0.978 | S. cerevisiae deletion strains, locus YNL322C, strain KRE1, active compounds read low 0.988 | S. cerevisiae deletion strains, locus YNR052C, strain pop2, active compounds read low 0.952 | S. cerevisiae deletion strains, locus YOL006C, strain TOP1, active compounds read low 0.94 | S. cerevisiae deletion strains, locus YOL012C, strain htz1 1.03 | S. cerevisiae deletion strains, locus YOL147C, strain pex11, active compounds read low 0.976 | S. cerevisiae deletion strains, locus YOR061W, strain CKA2, active compounds read low 0.993 | S. cerevisiae deletion strains, locus YOR069W, strain VPS5, active compounds read low 1 | S. cerevisiae deletion strains, locus YOR136W, strain idh2, active compounds read low 0.981 | S. cerevisiae deletion strains, locus YOR144C, strain elg1, active compounds read low 0.981 | S. cerevisiae deletion strains, locus YOR184W, strain ser1, active compounds read low 0.97 | S. cerevisiae deletion strains, locus YOR231W, strain MKK1, active compounds read low 1.04 | S. cerevisiae deletion strains, locus YOR316C, strain cot1, active compounds read low 0.955 | S. cerevisiae deletion strains, locus YPL055C, strain LGE1, active compounds read low 0.959 | S. cerevisiae deletion strains, locus YPL241C, strain CIN2, active compounds read low 1 | S. cerevisiae deletion strains, locus YPL256C, strain CLN2, active compounds read low 1.06 | S. cerevisiae deletion strains, locus YPR119W, strain clb2, active compounds read low 0.964 | S. cerevisiae deletion strains, locus YPR141C, strain kar3, active compounds read low 0.975 | S. cerevisiae deletion strains, locus YPR163C, strain tif3, active compounds read low 0.961 | S. cerevisiae deletion strains, locus YPR167C, strain met16, active compounds read low 0.96 | S. cerevisiae deletion strains, strain wtn01, active compounds read low 0.938 | S. cerevisiae strains, strain wild type, active compounds read low 0.995
